Test results reported in PubChem BioAssay AID1045 (SRMLSC, 2008).
Among all 1,500 compounds or so, about 1,400 (93%) were called active. No rule for the calls is given here. The set was probably picked from earlier hits. These entries were drawn from the full list. Potency and affinity values are given separately.

Test: growth suppression of beta-catenin-knockout colon cells, dose response, cell-based, HCT116, human colon tumor (AID 1045)
Conditions: CellTiter-Glo, 60 h; series mostly up to 30 µM; viability: at the top concentration

| Structure (SMILES) | viability |
| --- | --- |
| Cc1[nH]nc2c1C(C1CC=CCC1)C(C#N)=C(N)O2 (stereo not given) | 96.1% (inactive) |
| Cc1cc(C)c2c(=O)n(CC(=O)NCCCN3CCOCC3)sc2n1 | 83.9% (inactive) |
| N/C(=N\c1nc(C(F)(F)F)cc(=O)[nH]1)Nc1ccc(Cl)cc1 | 90.8% (inactive) |
| OCCn1c(C(F)(F)F)nc2ccccc21 | 90.5% (inactive) |
| COC(=O)Nc1nc2c(s1)CCCC2 | 104% (inactive) |
| O=C(N/N=C/c1ccc(O)c(O)c1O)/C(=C/c1ccc([N+](=O)[O-])cc1)NC(=O)c1ccccc1 | 81.1% (inactive) |
| COc1ccc(N2CCN(C(c3cc(OC)ccc3OC)c3nnnn3CC3CCCO3)CC2)cc1 (stereo not given) | 89.4% (inactive) |
| Cc1cccc(CS(=O)(=O)c2nnc([C@H](Cc3ccccc3)NC(=O)OC(C)(C)C)o2)c1 | 92.4% (inactive) |
| CCCCS/C(N)=N/N=C/c1ccccc1O | 97.4% (inactive) |
| CC(C)c1cc(=O)oc2c3c4c(cc12)CCCN4CCC3 | 86.2% (inactive) |
| CN1/C(=C\C(=S)NC(=O)c2ccc([N+](=O)[O-])cc2)C(C)(C)c2ccccc21 | 94.3% (inactive) |
| O=S(=O)(c1cccc2ccccc12)N1CCSC1 | 96.6% (inactive) |
| CCCCn1c(=NC(=O)c2ccco2)c(C(=O)OCC)cc2c(=O)n3ccccc3nc21 | 81.3% (inactive) |
| Cc1cc(Nc2ccccc2)nn1C(=O)c1ccccc1 | 98.3% (inactive) |
| CCCC(=O)Nc1ccc(C)c(O)c1 | 93.3% (inactive) |
| COC(=O)c1cc(OC)c(OC)cc1NC(=O)c1ccccc1 | 89% (inactive) |
| OC1(c2cccc(C(F)(F)F)c2)CCN(c2ccc(-c3ccccc3)nn2)CC1 | 93.7% (inactive) |
| CCN(CC)c1ccc(N=Cc2ccc(N(CC)CC)cc2O)cc1 | 87.8% (inactive) |
| CCCCNC(=O)Nc1c(C(=O)OC)[nH]c2ccc(C)cc12 | 81.5% (inactive) |
| CN(C)S(=O)(=O)c1cccc(NC(=O)COC(=O)c2cccc(S(=O)(=O)N3CCc4ccccc4C3)c2)c1 | 91.7% (inactive) |
| c1ccc2c(c1)CCCC2C1=NCCN1 (stereo not given) | 96.7% (inactive) |
| O=C(Nc1cccc2ccccc12)c1onc2c1CCCC2 | 87.9% (inactive) |
| COc1ccc(NC(=O)CCCn2c(=O)c3sccc3n(Cc3ccccc3)c2=O)cc1 | 90.1% (inactive) |
| OC1C2CN3CCN(C2)CC1(Cc1ccccc1)C3 (stereo not given) | 97.8% (inactive) |
| O=C(c1ccc2c(=O)n(CC3CCCO3)c(=S)[nH]c2c1)N1CCN(c2ccccc2)CC1 (stereo not given) | 99.5% (inactive) |
| CCOC(=O)N1CCN(C(=O)c2nn(-c3ccc(C)cc3)c(=O)c3c2c2ccccc2n3C)CC1 | 88.9% (inactive) |
| C=CCNc1nnc(SC2CC(=O)N(c3ccc(OC)cc3)C2=O)s1 (stereo not given) | 101% (inactive) |
| Cc1c(Cl)ccc2sc(NC(=O)CN3C(=O)c4ccccc4C3=O)nc12 | 101% (inactive) |
| COc1ccc(S(=O)(=O)CCC(=O)N(C)c2ccc(OC)cc2OC)cc1 | 87% (inactive) |
| CCCCN1C[C@H](O)[C@@H](O)[C@H](O)[C@H]1CO | 99.3% (inactive) |
